Measurements as given in PubChem BioAssay AID1159580 (chemical genetic matrix, 2015).
The whole screen tested about 5,500 compounds, of which about 2,000 (36%) were called active. Inconclusive results (about 18%) are left out. No stated cut-off is given here; in the data, active means normalized growth mostly below about 0.91 (no sharp cut-off); inconclusive means no clear call, values can overlap the other calls; inactive means mostly above about 0.92. The list shows a part of the results.

Assay: chemical genetic growth profiling, strain panel (AID 1159580);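 further: tested at 20 µM; growth read once vehicle control cultures reached saturation at 30 °C; 1 = growth at the plate median or of vehicle wells; lower values mean less growth of the strain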
Details: S. cerevisiae deletion strains, growth OD

Measured: normalized growth

COc1cc(NS(C)(=O)=O)ccc1Nc1c2ccccc2nc2ccccc12
inactive: locus YAL040C, strain CLN3, active compounds read low 0.985 | locus YCL061C, strain MRC1 (second series), active compounds read low 0.981 | locus YDR363W, strain ESC2, active compounds read low 0.916 | locus YER002W, strain NOP16, active compounds read low 0.989 | locus YGR078C, strain PAC10, active compounds read low 0.985 | locus YGR229C, strain SMI1, active compounds read low 0.955 | locus YNL128W, strain TEP1, active compounds read low 1.02 | locus YNL175C, strain NOP13, active compounds read low 1 | locus YNL197C, strain WHI3, active compounds read low 0.967 | locus YNL224C, strain SQS1, active compounds read low 0.98 | locus YNL322C, strain KRE1, active compounds read low 0.965 | locus YOR083W, strain WHI5 (second series), active compounds read low 0.975 | locus YPL055C, strain LGE1, active compounds read low 0.902

COc1cc(NS(C)(=O)=O)ccc1Cc1c2ccccc2nc2ccccc12
active: locus YAL021C, strain ccr4, active compounds read low 0.785 | locus YBR009C, strain hhf1, active compounds read low 0.828 | locus YCL016C, strain dcc1, active compounds read low 0.476 | locus YCL061C, strain MRC1, active compounds read low 0.867 | locus YDL005C, strain med2, active compounds read low 0.681 | locus YDR069C, strain doa4, active compounds read low 0.842 | locus YER016W, strain bim1, active compounds read low 0.909 | locus YFR010W, strain ubp6, active compounds read low 0.877 | locus YJL092W, strain hpr5, active compounds read low 0.712 | locus YJL115W, strain asf1, active compounds read low 0.341 | locus YLR027C, strain aat2, active compounds read low 0.916 | locus YLR221C, strain rsa3, active compounds read low 0.899 | locus YLR320W, strain mms22, active compounds read low 0.208 | locus YNL322C, strain KRE1 (second series), active compounds read low 0.822 | locus YOR080W, strain dia2, active compounds read low 0.494 | locus YOR290C, strain snf2, active compounds read low 0.823
inactive: locus YAL026C, strain drs2, active compounds read low 1 | locus YAL030W, strain snc1, active compounds read low 0.971 | locus YBL061C, strain skt5, active compounds read low 1.01 | locus YBR023C, strain chs3, active compounds read low 0.988 | locus YBR171W, strain sec66, active compounds read low 1.02 | locus YBR231C, strain swc5, active compounds read low 0.969 | locus YBR279W, strain paf1, active compounds read low 0.988 | locus YCL011C, strain gbp2, active compounds read low 0.939 | locus YCL069W, strain vba3, active compounds read low 1 | locus YCR088W, strain abp1, active compounds read low 0.986 | locus YDL040C, strain nat1, active compounds read low 0.994 | locus YDR001C, strain nth1, active compounds read low 0.999 | locus YDR137W, strain rgp1, active compounds read low 1.1 | locus YDR159W, strain sac3, active compounds read low 0.947 | locus YDR195W, strain ref2 1.05 | locus YDR297W, strain sur2, active compounds read low 0.96 | locus YDR334W, strain swr1, active compounds read low 1.01 | locus YDR335W, strain msn5, active compounds read low 0.993 | locus YDR392W, strain spt3, active compounds read low 0.795 | locus YEL003W, strain gim4, active compounds read low 0.966 | locus YEL037C, strain rad23, active compounds read low 0.979 | locus YEL061C, strain CIN8 (second series), active compounds read low 0.982 | locus YER015W, strain faa2, active compounds read low 0.986 | locus YER111C, strain swi4, active compounds read low 1.01 | locus YER155C, strain BEM2 (second series), active compounds read low 0.885 | locus YGL167C, strain pmr1, active compounds read low 1 | locus YGL173C, strain kem1, active compounds read low 0.991 | locus YGL227W, strain vid30, active compounds read low 0.994 | locus YGL240W, strain doc1, active compounds read low 0.892 | locus YGL253W, strain hxk2, active compounds read low 0.996 | locus YHR013C, strain ard1, active compounds read low 0.874 | locus YHR027C, strain rpn1, active compounds read low 0.978 | locus YHR030C, strain SLT2, active compounds read low 0.974 | locus YHR079C, strain IRE1, active compounds read low 0.946 | locus YHR142W, strain chs7, active compounds read low 0.964 | locus YJL095W, strain BCK1 (second series), active compounds read low 0.986 | locus YJL095W, strain BCK1, active compounds read low 1 | locus YJL129C, strain trk1, active compounds read low 0.933 | locus YJL154C, strain vps35, active compounds read low 0.998 | locus YJL164C, strain tpk1, active compounds read low 0.918 | locus YJL166W, strain qcr8, active compounds read low 0.945 | locus YJR066W, strain TOR1, active compounds read low 0.919 | locus YKL160W, strain elf1, active compounds read low 0.985 | locus YKR026C, strain gcn3, active compounds read low 0.998 | locus YKR091W, strain srl3, active compounds read low 1 | locus YLL001W, strain dnm1, active compounds read low 0.936 | locus YLL026W, active compounds read low 0.977 | locus YLL041C, strain sdh2, active compounds read low 0.99 | locus YLR113W, strain HOG1, active compounds read low 0.971 | locus YLR258W, strain gsy2, active compounds read low 0.969 | locus YLR262C, strain YPT6 (second series), active compounds read low 1 | locus YLR342W, strain FKS1, active compounds read low 0.927 | locus YLR357W, strain rsc2, active compounds read low 0.987 | locus YLR370C, strain arc18, active compounds read low 0.923 | locus YLR384C, strain iki3, active compounds read low 0.994 | locus YML120C, strain ndi1, active compounds read low 0.956 | locus YMR058W, strain fet3, active compounds read low 0.949 | locus YMR125W, strain sto1, active compounds read low 0.98 | locus YMR129W, active compounds read low 0.984 | locus YMR205C, strain PFK2, active compounds read low 0.947 | locus YMR231W, strain pep5, active compounds read low 1 | locus YNL071W, strain lat1, active compounds read low 0.987 | locus YNL183C, strain NPR1, active compounds read low 0.952 | locus YNL209W, strain ssb2, active compounds read low 0.986 | locus YNL248C, strain rpa49, active compounds read low 0.945 | locus YNR049C, strain mso1, active compounds read low 0.989 | locus YOR001W, strain rrp6, active compounds read low 0.915 | locus YOR070C, strain gyp1, active compounds read low 0.984 | locus YOR083W, strain WHI5, active compounds read low 0.934 | locus YOR106W, strain vam3, active compounds read low 0.926 | locus YOR231W, strain MKK1, active compounds read low 1.01 | locus YOR265W, strain rbl2, active compounds read low 0.985 | locus YOR270C, strain vph1, active compounds read low 0.935 | locus YPL051W, strain arl3, active compounds read low 0.992 | locus YPL078C, strain atp4, active compounds read low 1.02 | locus YPL106C, strain sse1, active compounds read low 1.02 | locus YPL240C, strain hsp82, active compounds read low 0.991 | locus YPL256C, strain CLN2, active compounds read low 0.944
